{"source": "the supplement of paper PMC11634586", "note": "Counter-ions that a name gives are not always drawn.", "data": [{"test_system": "NCI-H1688", "test": "inhibition of cell viability relative to untreated control (fraction); higher = stronger growth inhibition, active = 0.5 or more", "conditions": "30 µM; 24 h", "method_in_brief": "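Inhibition of cell viability appears as a fraction, based on viability relative to untreated cells. The assay used NCI-H1688 small cell lung cancer cells seeded in 96-well plates at 3 × 10^3 cells/well, treated one day later with a natural compound library (TargetMol) at 30 µM for 24 h at 37°C and 5% CO2. Absorbance at 450 nm with Cell Counting Kit-8 was recorded in triplicate.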", "values": [{"smiles": "CC(=O)OCC(=O)[C@@]1(O)CC[C@H]2[C@@H]3CCC4=CC(=O)C=C[C@]4(C)[C@@]3(Cl)[C@@H](Cl)C[C@@]21C", "note": "[Dichlorisone Acetate]", "inhibition of cell viability": "-0.129 (inactive)"}, {"smiles": "O=c1c(-c2ccc(O[C@@H]3O[C@H](CO)[C@@H](O)[C@H](O)[C@H]3O)cc2)coc2cc(O)cc(O)c12", "note": "[Sophoricoside]", "inhibition of cell viability": "0.495 (inactive)"}, {"smiles": "C[C@H]1[C@H](OC(=O)CCC(=O)O)O[C@@H]2O[C@@]3(C)CC[C@H]4[C@H](C)CC[C@@H]1[C@@]24OO3", "note": "[Artesunate]", "inhibition of cell viability": "0.726 (active)"}, {"smiles": "COC1=CC(=O)C[C@@H](C)[C@]12Oc1c(Cl)c(OC)cc(OC)c1C2=O", "note": "[Griseofulvin]", "inhibition of cell viability": "0.615 (active)"}, {"smiles": "COc1ccc2cc1Oc1ccc(cc1)C[C@H]1c3cc(c(OC)cc3CCN1C)Oc1c(O)c(OC)cc3c1[C@H](C2)N(C)CC3", "note": "[(+)-Fangchinoline]", "inhibition of cell viability": "0.984 (active)"}, {"smiles": "O[C@H]1[C@H](O)[C@@H](O)[C@H](O)[C@@H](O)[C@H]1O", "note": "[Inositol]", "inhibition of cell viability": "-0.137 (inactive)"}, {"smiles": "N[C@@H](Cc1c[nH]c2ccc(O)cc12)C(=O)O", "note": "[L-5-Hydroxytryptophan]", "inhibition of cell viability": "0.0989 (inactive)"}, {"smiles": "CC(=O)O[C@]1(C)CC[C@@]23C[C@H]1C(C)(C)[C@@H]2CC[C@H]3C", "note": "[Cedryl acetate]", "inhibition of cell viability": "-0.223 (inactive)"}, {"smiles": "OC[C@H]1O[C@H](O[C@H]2O[C@H](CO)[C@@H](O)[C@H](O)[C@H]2O)[C@H](O)[C@@H](O)[C@@H]1O", "note": "[D-(+)-Trehalose dihydrate]", "inhibition of cell viability": "0.249 (inactive)"}, {"smiles": "O=C[C@H](NS(=O)(=O)O)[C@@H](O)[C@H](O)[C@H](O)CO", "note": "[N-Sulfo-glucosamine sodium salt]", "inhibition of cell viability": "0.162 (inactive)"}, {"smiles": "N[C@@H](Cc1cc(I)c(O)c(I)c1)C(=O)O", "note": "[3,5-Diiodotyrosine Dihydrate]", "inhibition of cell viability": "0.24 (inactive)"}, {"smiles": "O=C1CCC[C@@H]2[C@H]3CCC[N+]4([O-])CCC[C@@H](CN12)[C@@H]34", "note": "(stereo partly drawn) [Oxymatrine]", "inhibition of cell viability": "0.0776 (inactive)"}, {"smiles": "CC(=O)c1ccc(O)c(C(=O)O)c1", "note": "[5-Acetylsalicylic acid]", "inhibition of cell viability": "0.0598 (inactive)"}, {"smiles": "COc1cc(CNC(=O)CCCC/C=C/C(C)C)ccc1O", "note": "[Capsaicin]", "inhibition of cell viability": "0.0438 (inactive)"}, {"smiles": "OC[C@@H](O)[C@@H](O)[C@H](O)[C@H](O)CO", "note": "[D-Mannitol]", "inhibition of cell viability": "-0.179 (inactive)"}, {"smiles": "COc1cc(C=O)ccc1OC(C)=O", "note": "[Acetylvanillin]", "inhibition of cell viability": "-0.295 (inactive)"}, {"smiles": "OCCc1ccc(O)cc1", "note": "[Tyrosol]", "inhibition of cell viability": "0.0116 (inactive)"}, {"smiles": "O=C(O)/C=C/c1ccccc1", "note": "[Cinnamic acid]", "inhibition of cell viability": "-0.0303 (inactive)"}]}]}
